GRP78 ERSR act: inducers of ER stress response in human glioma cells | U87-MG GRP78 promoter luciferase reporter, 16 h | Potency, µM, without a hit: top-dose activation, usual class: activators | 420,000 compounds, 0.02% hits | AID 602332; note: potency is the fitted concentration of half-maximal effect; series mostly up to about 76 µM; % of control where 0% means no effect; nearly all actives have a fitted effect of over 35% in size
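Stably transfected U87-MG human glioma cells carrying a GRP78-based luminescent sensor were seeded at 1000 cells/well, pin-dosed with compounds and incubated 16 h. Luciferase reagent was then added, and end-point luminescence was read after 10 min at room temperature.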
Mm-Cpn inhibitor: inhibitors of Methanococcus maripaludis chaperonin TRiC (MmCpn); purified Mm-Cpn ATPase, ADP Transcreener TR-FRET; Potency, µM (series often up to 76.9 µM), inactives show at the top dose activity, negative = inhibition, hits mostly inhibitors; 330,000 compounds, 0.031% hits; AID 504842; note: potency is the fitted concentration of half-maximal effect; % is set by controls: 0 for no effect and ±100 for the full control effect; nearly all actives have a fitted effect of over 80% in size
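Quantitative HTS used 25 nM Mm-CPN and 10 uM ATP in magnesium/KCl Tris buffer, pH 7.4, with 1 mM DTT. Hydrolysis ran 30 min at 37°C; ADP was read by HTRF.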
CCT chaperon mod: changes cytosolic chaperonin activity. purified chaperonin ATPase assay, HTRF ADP detection, 30 min. activity change, % (no concentration beside the values), hits read low. 360,000 compounds, 0.3% hits; in the data active = activity change below about -30%; note: % is set by controls: 0 for no effect and ±100 for the full control effect
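TRiC at 40 or 20 nM final (batch-dependent) in 30 mM Tris pH 7.4, 100 mM KCl, 5 mM MgCl2, 1 mM DTT, with compound at single 76 uM and 10 uM ATP, 30 min at 37 deg C. ADP detected by HTRF Transcreener, 665/615 ratio.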
pAkt inh: inhibitors of Akt phosphorylation; Neuro2A IGF-stimulated pAkt S473 HTRF, 20 min; hits give low values; activity change, % for hits at 50 µM; 360,000 compounds, 0.32% hits; in the data active = activity change below about -80%; inconclusive = mostly about -51% to -80%; note: % is set by controls: 0 for no effect and ±100 for the full control effect
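Single-point screen (50 µM final compound) in Neuro2A cells stimulated 20 min with 6 nM IGF at 37 deg C. After lysis, Ser473-phosphorylated Akt read by HTRF (ex 330 nm, em 615/665 nm) as the 665/615 ratio.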
mIDH1 inhibitor: blocks human mutant IDH1 R132H enzyme. O75874. IDH1-R132H enzyme, NADPH consumption, diaphorase/resazurin fluorescence. Potency, µM (titrated, usually from 76.6 µM), for inactives: at the highest dose activity change, negative = inhibition, most hits filed as inhibitors. 390,000 compounds, 0.093% hits. AID 602179; note: potency is the fitted concentration of half-maximal effect; % is set by controls: 0 for no effect and ±100 for the full control effect; nearly all actives have a fitted effect of over 65% in size
Target sequence (O75874 whole entry R132H, stated change not applied): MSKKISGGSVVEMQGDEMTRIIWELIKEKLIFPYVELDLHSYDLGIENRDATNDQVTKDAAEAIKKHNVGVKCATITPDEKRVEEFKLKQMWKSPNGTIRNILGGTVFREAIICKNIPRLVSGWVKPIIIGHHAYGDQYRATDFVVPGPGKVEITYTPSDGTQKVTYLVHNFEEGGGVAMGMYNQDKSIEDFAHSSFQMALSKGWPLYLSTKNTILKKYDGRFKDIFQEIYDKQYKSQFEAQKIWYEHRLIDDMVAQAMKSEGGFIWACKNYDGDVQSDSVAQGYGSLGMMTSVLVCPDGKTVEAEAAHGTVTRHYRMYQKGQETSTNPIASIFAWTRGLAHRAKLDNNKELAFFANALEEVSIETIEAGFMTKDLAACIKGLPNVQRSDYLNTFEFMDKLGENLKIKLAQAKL
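IDH1-R132H (0.5 ug/mL) preincubated 30 min with compound, then NADPH (0.016 mM) and alpha-KG (2 mM) added; 80 min at RT, pH 7.5. Remaining NADPH coupled via diaphorase/resazurin to fluorescence (540/590 nm); concentration-response curves normalized to no-enzyme control.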
GLS inhibitor: glutaminase GLS (human) inhibition; O94925; GLS enzymatic activity, qHTS titration; Potency, µM (doses to about 45.5 µM), without a hit: at the top dose activity change, negative = inhibition, actives largely listed as inhibitors; 410,000 compounds, 0.21% hits; note: potency is the fitted concentration of half-maximal effect; % is set by controls: 0 for no effect and ±100 for the full control effect
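Human kidney-isoform GLS in 45 mM KH2PO4 pH 8.2, 0.02% Tween-20, with compound, started with 1mM L-Glutamine (added stock). Glutamate oxidase/HRP/Amplex red coupled fluorescence read at start and after 30 min at RT.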
Resorufin autofl: interferes with resorufin fluorescence in IDH1 counter-screen | Resorufin detection reagent fluorescence interference, cell-free | shares compounds with mIDH1 inhibitor | inhibition of signal, % at 51.2 µM | 750 tested, under 10 active;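 note: 0% = wells with normal resorufin and full inhibition = wells lacking resorufin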
WT IDH1 inh: selectivity of mutant IDH1 inhibitors: human wild-type IDH1 | 750 compounds, 9% hits | WT IDH1 enzyme, NADPH diaphorase/resazurin fluorescence | AID 623995 | Potency, µM (doses to about 115 µM), for the others: at the highest dose activity change, negative = inhibition, most hits filed as inhibitors | shares compounds with mIDH1 inhibitor;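 note: potency is the fitted concentration of half-maximal effect; 0% = full WT IDH1 enzyme control and full inhibition = no enzyme wells; nearly all actives have a fitted effect of over 55% in size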
Target sequence (O75874 whole entry, looked up): as the sequence (O75874 whole entry R132H, stated change not applied) above, with H132R counted along it
IDH1 R132H conf: confirmation of human mutant IDH1 inhibitors; IDH1 R132H enzyme, NADPH diaphorase/resazurin fluorescence; Potency, µM (highest dose often 76.6 µM), for the others: at the highest dose activity change, negative = inhibition, usual class: inhibitors; shares compounds with mIDH1 inhibitor; AID 624002; 750 compounds, 83% hits; note: potency is the fitted concentration of half-maximal effect; nearly all actives have a fitted effect of over 50% in size
Active calls of the source: *; i = inactive; ? = inconclusive; . = no result given. In the library only some 0.85% were active in any assay of this set; here they are far more common. Unless noted, calls come from the whole dose curve; as a rule, active = well fitted curve in the direction sought with a large enough effect; inconclusive = small, poorly fitted or top-dose-only effect, or another doubt; inactive = no such curve, though single readings can be large; an effect the other way counts as inactive or inconclusive.

SMILES | GRP78 ERSR act | Mm-Cpn inhibitor | CCT chaperon mod | pAkt inh | mIDH1 inhibitor | GLS inhibitor | Resorufin autofl | WT IDH1 inh | IDH1 R132H conf
COC(=O)C(O)(NC(=O)c1ccncc1)C(F)(F)F (configuration not stated) | -1.6% | -0.9% | -2.6 | i | -4.4% | 2.7% | . | . | .
O=C(CCS(=O)(=O)c1ccc(Br)cc1)Nc1ccc2c(c1)OCO2 | 3.4% | 0.1% | -1.5 | i | -3.8% | -10.0% | . | . | .
CCOC(=O)C1CCN(S(=O)(=O)c2ccc(Cl)cc2OC)CC1 | -3.8% | -1.3% | 2.5 | i | 1.8% | -6.6% | . | . | .
CC(C)(C)n1ncc2c(=O)n(Cc3cc(Cl)ccc3Cl)cnc21 | -4.5% | . | . | . | . | . | . | . | .
CCC1C2CN(C(C)=O)CC=C2C(C#N)=C(N)C1(C#N)C#N (configuration not stated) | -6.9% | 0.7% | 0.5 | i | ? | 1.0% | -7.7 | 37.5% | 44.7µM*
O=C(CCCC(=O)N(c1ccc2c(c1)OCCO2)C(C(=O)NC1CCCCC1)c1ccc(Cl)cc1)Nc1ccccn1 (configuration not stated) | -2.1% | 1.7% | -5.3 | i | ? | 9.7% | -6.9 | 0.4% | 12.6µM*
COc1cccc(OC)c1C(=O)Oc1ccc2c(c1)O/C(=C\c1ccncc1)C2=O | 1.7% | 0.6% | 0.0 | i | ? | 7.3% | -2.7 | 1.7% | 20µM*
O=C(Cn1cnc2ccccc2c1=O)NCC(=O)N1CCN(Cc2ccc3c(c2)OCO3)CC1 | 0.5% | -0.5% | -0.7 | i | 9.5% | -12.0% | . | . | .
COc1cc(C2(c3ccc(O)c(OC)c3)C(=O)Nc3c(Br)cc(Br)cc32)ccc1O | -2.9% | . | 0.5 | i | 52.1µM* | 22.7% | -0.4 | ? | 39.8µM*
Cc1cc(NC(=O)CCCC(=O)N(c2ccccc2)C(C(=O)NC2CCCCC2)c2cccs2)no1 (configuration not stated) | -1.7% | 1.0% | -0.1 | i | ? | -1.6% | 1.4 | 9.4% | 20µM*
COc1cc(CN2CCC3(CCC(CNC(=O)c4ccco4)O3)CC2)ccc1O (configuration not stated) | -0.6% | . | . | . | . | . | . | . | .
Cc1c(C(=O)N(CCO)C(C)C)cnn1-c1ncc2c(n1)-c1ccccc1CCC2 | -6.2% | . | . | . | . | . | . | . | .
CCC[C@@H]1C[C@@]1(CCC)[C@@H](NP(=O)(c1ccccc1)c1ccccc1)c1ccc(C(=O)OC)cc1 | 18.3% | -0.9% | 1.3 | i | ? | 6.5% | -3.1 | -4.2% | 22.4µM*
CC(NC(=O)c1cc(F)ccc1F)c1nnc2n1CCN(Cc1ccccc1O)CC2 (configuration not stated) | 0.5% | . | . | . | . | . | . | . | .
Cc1ccc(N(C(=O)Cc2cccs2)C(C(=O)NC2CCCCC2)c2ccccn2)cc1C (configuration not stated) | -2.9% | -2.6% | -0.2 | i | ? | 3.0% | -1.1 | 2.1% | 10µM*
Cn1cc(S(=O)(=O)c2cccc(Cl)c2)c(=O)c2cc(F)c(N3CCCCC3)cc21 | -4.2% | . | . | . | ? | -0.6% | 3.4 | 3.2% | 12.6µM*
COc1cccc(CNC(=O)c2c(OC)cc(=O)n3c2CCN(C(=O)c2ccccc2Cl)CC3)c1 | -2.0% | . | . | . | . | . | . | . | .

High-throughput results: PubChem BioAssay, National Center for Advancing Translational Sciences (NCATS)
